The supplement of paper PMC6763611

Tested on: Plasmodium falciparum NF54
Experiment: growth inhibition relative to untreated control; higher = more inhibition
Details: 1 µM; minimal medium (MM); 72 h
Method in brief: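 P. falciparum NF54 ring stages (1% hematocrit, 1% parasitemia, 100 μL/well in 96-well half-area dark plates) were exposed for 72 h at 37 °C to single 5 μM or 1 μM doses of Pathogen Box compounds. The medium was minimal RPMI or minimal RPMI plus chorismate end-products (2.2 μM folate, 7.3 μM pABA, 7.3 μM pHBA, 111 μM tyrosine, 90 μM phenylalanine, tryptophan). Growth inhibition was read by SYBR Green, normalised to untreated controls, with uninfected erythrocytes as background.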

SMILES | growth inhibition [%]
CC(C)(C)n1nc(Cc2ccc(F)c(Cl)c2)c2c(N)ncnc21 | < 0
c1ccc2c(c1)CN(CC1CC1)CC1(CCN(Cc3c[nH]c4cnccc34)CC1)O2 | 97.8
CN(C(=O)c1cc2c(-c3cncnc3)cccc2[nH]1)c1ccccc1 | 56.4
CCN(CC)S(=O)(=O)c1ccc(Cl)c(C(=O)Nc2ccc3nc(C)sc3c2)c1 | 96.2
CNC(=O)C1Cc2ccccc2N1C(=O)Cc1ccc(F)cc1 (stereo unspecified) | < 0
Nc1cccnc1Nc1ccc(Cl)cc1 | < 0
CC1CCCN(C(=O)C(C)Nc2cc(Cl)ccc2N2CCOCC2)C1 (stereo unspecified) | 94.3
NCC(=O)N1CCn2c(nc(-c3ccccc3)c2Nc2ccc3c(c2)OCO3)C1 | > 100
COc1ccc(-c2cncc3ccc(C(=O)NCCCn4ccnc4)nc23)cc1 | 72
CCS(=O)(=O)N(Cc1ccco1)Cc1cc2ccc(C)cc2nc1O | 33.5
FC(F)(F)c1cc(NCCc2ccccc2)nc(-c2ccccn2)n1 | 0.647
O=C(Nc1nnc(-c2ccc(Cl)s2)o1)c1ccc(Cl)s1 | 22.8
O=C(NCCc1ccccc1)c1cc(-c2cccnc2)cnc1NCC1CC1 | > 100
Cc1ccc2nc(Cl)c(CNCc3cccs3)cc2c1 | 31.9
CC(C)NCC(=O)Nc1cccc(C(=O)Nc2cccc(C(F)(F)F)c2)c1 | 83.1
O=C(Nc1nc(-c2ccccn2)cs1)c1cncn1-c1ccccc1 | 7.24
CCOc1ccc(-c2nc(NC(=O)CS(=O)(=O)c3ccccc3)sc2C)cc1 | 95.3
O=C(NCc1cc(Cl)cc(Cl)c1)c1c(C(F)(F)F)nc2ccccn12 | 10.6
Cc1cc2ccccc2n1CC(=O)N1CC(C(=O)N2CCCCC2)Oc2ccccc21 (stereo unspecified) | 95.9

SMILES | growth inhibition [%]
Nc1ncnc2c1c(-c1cnc3ccccc3c1)nn2CC1CCNCC1 | 5.9
CC(C)(C)n1nc(Cc2cccc3ccccc23)c2c(N)ncnc21 | 18.3
N=C(N)c1ccc(-c2cc(-c3ccccc3)on2)cc1 | 5.06
COc1cccc(NC(=O)c2c(NC(=O)c3cccnc3)sc3c2CCC3)c1 | 9.66
O=C(C1CCCCC1)N1CC(=O)N2CCc3ccccc3C2C1 (stereo unspecified) | 15.5
CCCNC(=O)N1CCC2(CC1)CC(=O)c1cc(C)ccc1O2 | 76.5
Cc1ccc(S(=O)(=O)N2CCN(C(=O)c3cc(-c4ccccc4)n[nH]3)CC2)cc1 | 87.1
COc1cccc(OC)c1C(=O)Nc1ccc(Cl)c(-c2nc3ccccc3s2)c1 | < 0
CC1CS(=O)(=O)CCN1/N=C/c1ccc([N+](=O)[O-])o1 (stereo unspecified) | 0.769
COc1ccc(C2(C(=O)Nc3ccc(Br)cc3)CCCC2)cc1 | 2.06
CCN(CC)S(=O)(=O)c1ccc(C(=O)Nc2cc(C)nn2-c2nc(C)c(C)c(=O)[nH]2)cc1 | 10.2
O=C([C@@H](c1ccc(Cl)cc1)c1cccnc1)N1CCN(c2ccc(C(F)(F)F)cc2)CC1 | < 0
Clc1ccc(-n2cc(COc3ccnc4ccccc34)nn2)cc1 | < 0
N=C(N)Nc1ccc(-c2ccc(-c3ccc(NC(=N)N)cc3Cl)o2)c(Cl)c1 | 95.5
CN1CCC(c2cc(-c3ccncc3)c(-c3ccc(F)cc3)[nH]2)CC1 | 72.7
Cc1cc(NC(=O)c2ccc(Oc3ccc(Cl)cc3O)o2)no1 | 27.1
Cc1cc(Nc2ccncc2)n2nc(C)c(-c3ccccc3Cl)c2n1 | 94.2
O=C(Nc1ccc(C(F)(F)F)c(C(F)(F)F)c1)c1cc(Cl)ccc1O | 95
Cc1c[nH]c(CCNC(=O)c2cc(-c3ccc(Cl)cc3)cs2)n1 | > 100

Same assay, conditions: 5 µM; MM + chorismate end-products (CM screening medium); 72 h

SMILES | growth inhibition [%]
CC(C)(C)n1nc(Cc2ccc(F)c(Cl)c2)c2c(N)ncnc21 | 54.9
c1ccc2c(c1)CN(CC1CC1)CC1(CCN(Cc3c[nH]c4cnccc34)CC1)O2 | 93.1
CN(C(=O)c1cc2c(-c3cncnc3)cccc2[nH]1)c1ccccc1 | 96
CCN(CC)S(=O)(=O)c1ccc(Cl)c(C(=O)Nc2ccc3nc(C)sc3c2)c1 | 91.3
CNC(=O)C1Cc2ccccc2N1C(=O)Cc1ccc(F)cc1 (stereo unspecified) | < 0
Nc1cccnc1Nc1ccc(Cl)cc1 | 47.3
CC1CCCN(C(=O)C(C)Nc2cc(Cl)ccc2N2CCOCC2)C1 (stereo unspecified) | 91
NCC(=O)N1CCn2c(nc(-c3ccccc3)c2Nc2ccc3c(c2)OCO3)C1 | > 100
COc1ccc(-c2cncc3ccc(C(=O)NCCCn4ccnc4)nc23)cc1 | 84.4
CCS(=O)(=O)N(Cc1ccco1)Cc1cc2ccc(C)cc2nc1O | 87.4
FC(F)(F)c1cc(NCCc2ccccc2)nc(-c2ccccn2)n1 | 0.0785
O=C(Nc1nnc(-c2ccc(Cl)s2)o1)c1ccc(Cl)s1 | < 0
O=C(NCCc1ccccc1)c1cc(-c2cccnc2)cnc1NCC1CC1 | 59.2
Cc1ccc2nc(Cl)c(CNCc3cccs3)cc2c1 | < 0
CC(C)NCC(=O)Nc1cccc(C(=O)Nc2cccc(C(F)(F)F)c2)c1 | 89.3
O=C(Nc1nc(-c2ccccn2)cs1)c1cncn1-c1ccccc1 | 65
CCOc1ccc(-c2nc(NC(=O)CS(=O)(=O)c3ccccc3)sc2C)cc1 | 95.3
O=C(NCc1cc(Cl)cc(Cl)c1)c1c(C(F)(F)F)nc2ccccn12 | 31.8
Cc1cc2ccccc2n1CC(=O)N1CC(C(=O)N2CCCCC2)Oc2ccccc21 (stereo unspecified) | 96.1

SMILES | growth inhibition [%]
Nc1ncnc2c1c(-c1cnc3ccccc3c1)nn2CC1CCNCC1 | < 0
CC(C)(C)n1nc(Cc2cccc3ccccc23)c2c(N)ncnc21 | 39.5
N=C(N)c1ccc(-c2cc(-c3ccccc3)on2)cc1 | 86.7
COc1cccc(NC(=O)c2c(NC(=O)c3cccnc3)sc3c2CCC3)c1 | 53.5
O=C(C1CCCCC1)N1CC(=O)N2CCc3ccccc3C2C1 (stereo unspecified) | 0.306
CCCNC(=O)N1CCC2(CC1)CC(=O)c1cc(C)ccc1O2 | 86.4
Cc1ccc(S(=O)(=O)N2CCN(C(=O)c3cc(-c4ccccc4)n[nH]3)CC2)cc1 | 82.9
COc1cccc(OC)c1C(=O)Nc1ccc(Cl)c(-c2nc3ccccc3s2)c1 | 22.9
CC1CS(=O)(=O)CCN1/N=C/c1ccc([N+](=O)[O-])o1 (stereo unspecified) | < 0
COc1ccc(C2(C(=O)Nc3ccc(Br)cc3)CCCC2)cc1 | < 0
CCN(CC)S(=O)(=O)c1ccc(C(=O)Nc2cc(C)nn2-c2nc(C)c(C)c(=O)[nH]2)cc1 | 78.9
O=C([C@@H](c1ccc(Cl)cc1)c1cccnc1)N1CCN(c2ccc(C(F)(F)F)cc2)CC1 | < 0
Clc1ccc(-n2cc(COc3ccnc4ccccc34)nn2)cc1 | 32.4
N=C(N)Nc1ccc(-c2ccc(-c3ccc(NC(=N)N)cc3Cl)o2)c(Cl)c1 | 95.7
CN1CCC(c2cc(-c3ccncc3)c(-c3ccc(F)cc3)[nH]2)CC1 | 92.6
Cc1cc(NC(=O)c2ccc(Oc3ccc(Cl)cc3O)o2)no1 | 24.4
Cc1cc(Nc2ccncc2)n2nc(C)c(-c3ccccc3Cl)c2n1 | 94
O=C(Nc1ccc(C(F)(F)F)c(C(F)(F)F)c1)c1cc(Cl)ccc1O | > 100
Cc1c[nH]c(CCNC(=O)c2cc(-c3ccc(Cl)cc3)cs2)n1 | 97.3
